Screening results deposited in PubChem BioAssay by National Center for Advancing Translational Sciences (NCATS).
Shown are actives, neighbours in structure and some others; about 9.3% of the full set was active somewhere.
FMDV inh: High Throughput Screening for Foot and Mouth Disease Virus Antivirals; FMDV antiviral cell-based qHTS; Potency, µM (top dose mostly 57.9 µM), without a hit: at the top dose activity change, negative = inhibition, actives largely listed as inhibitors; actives 1.2% (n = 410,000); AID 1159524, 2015; calls by dose curve; tested in HEK293T cells; also: read-out not given here; potency is read from the fitted curve at half-maximal effect; nearly all actives have a fitted effect of over 45% in size
HCV inh: qHTS Assay for Inhibitors of Hepatitis C Virus (HCV). Huh7.5.1 HCVcc-Cre infection, luciferase reporter, 44 h. Potency, µM (top dose mostly 41.8 µM), for inactives: at the top dose activity change, negative = inhibition, hits mostly inhibitors. actives 3.4% (n = 340,000). AID 651820, 2012; also: potency is read from the fitted curve at half-maximal effect
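Antiviral activity was scored by luciferase reporter output from cells infected with HCVcc-Cre (~0.5 moi) in presence of compound, 44 h infection period, cells seeded 1,000/well 4 h prior.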
Sm TGR inh: qHTS Assay for the Inhibitors of Schistosoma Mansoni Peroxiredoxins; Potency, µM (top dose mostly 114 µM), without a hit: top-dose activity change, negative = inhibition, hits mostly inhibitors; purified TGR, DTNB reduction, TNB absorbance 405 nm; actives 3% (n = 360,000); Schistosoma mansoni thioredoxin glutathione reductase (TGR), Q962Y6; also: potency is read from the fitted curve at half-maximal effect; nearly all actives have a fitted effect of over 60% in size
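TGR 20 nM + NADPH 100 uM (dispensed conc.), cpd preinc 15 min RT; start with NADPH (500 uM addition) then DTNB (15 mM addition). Kinetic TNB absorbance, 405 nm filter. Four-parameter Hill fit across titration.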
HCMV antiviral: qHTS Assay for inhibitors of the human cytomegalovirus (HCMV). activity change, negative = inhibition, % at 57.5 µM. actives 4.5% (n = 410,000). HFF cells, HCMV-luciferase reporter, 72 h; stronger effect = lower value; in the data active = activity change below about -60%; inconclusive = no clear call, values can overlap the other calls; inactive = above about -39%
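Inhibition of viral replication was scored as loss of reporter luminescence in HFFs infected with HCMV-luciferase (MOI 1 PFU/cell) for 72 h; compounds tested at 2 doses, normalized to buffer and Salinomycin controls.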
VACV Venus inh: qHTS for Stage-Specific Inhibitors of Vaccinia Orthopoxvirus: Venus Reporter Primary qHTS; Potency, µM (series often up to 36.5 µM), for inactives: at the highest dose activity change, negative = inhibition, most hits filed as inhibitors; Vaccinia virus Venus reporter expression, fluorescence; actives 0.46% (n = 330,000); calls by dose curve; tested in A549 cells; also: potency is read from the fitted curve at half-maximal effect; nearly all actives have a fitted effect of over 30% in size
VACV mCherry inh: qHTS for Stage-Specific Inhibitors of Vaccinia Orthopoxvirus: mCherry Reporter Primary qHTS. Vaccinia virus mCherry reporter infection, fluorescence. Potency, µM (doses to about 36.5 µM), for inactives: at the top dose activity change, negative = inhibition, actives largely listed as inhibitors. actives 0.63% (n = 310,000). AID 720579, 2013; calls by dose curve; tested in A549 cells; also: potency is read from the fitted curve at half-maximal effect; nearly all actives have a fitted effect of over 35% in size
Active calls of the source: *; [ ] = dose if it differs, or a comment. Unless noted, calls follow the shape of the dose curve; as a rule, active = well fitted curve in the direction sought with a large enough effect; inconclusive = small, poorly fitted or top-dose-only effect, or another doubt; inactive = no such curve, though single readings can be large; an effect the other way counts as inactive or inconclusive. % is scaled to controls: 0 for no effect and ±100 for the full control effect.

`O=C(O)c1ccc(N2C(=O)CC(N3CCC(c4nc5ccccc5[nH]4)CC3)C2=O)cc1` (stereo unspecified) gave FMDV inh -10%, HCV inh 4%, Sm TGR inh 22µM*, HCMV antiviral 19, VACV Venus inh -4% and VACV mCherry inh -2%.
For COCCCNCCCOc1ccc(Cl)cc1Br the results were FMDV inh -8%, HCV inh 13µM*, Sm TGR inh 7% and HCMV antiviral -5.
For COc1cc(-c2c(-c3cc(OC)c(OC)c(OC)c3)noc2C)ccc1F the results were FMDV inh -23%, HCV inh inconclusive, Sm TGR inh -11%, HCMV antiviral -94*, VACV Venus inh inconclusive and VACV mCherry inh -7%.
`O=C(NCc1cccnc1)c1ccc(-c2ccc(F)c(F)c2)c2ccoc12` gave FMDV inh inconclusive, HCMV antiviral -85*, VACV Venus inh -25% and VACV mCherry inh inconclusive.
CC(C)(C)C(=O)NCc1ccc(C(=O)CSc2nnc(-c3ccncc3)n2C2CC2)s1 was read as FMDV inh inconclusive, HCV inh -9%, Sm TGR inh -11%, HCMV antiviral 15, VACV Venus inh -10% and VACV mCherry inh -10%.
Cc1c(Cl)cccc1NS(=O)(=O)c1c(C(=O)N2CCOCC2)c(C)n(C)c1C was read as FMDV inh 30%, HCV inh 15%, Sm TGR inh -7%, HCMV antiviral inconclusive, VACV Venus inh -23% and VACV mCherry inh -21%.
`O=C(O)CSc1ccccc1C(=O)O` gave FMDV inh 5%, HCV inh 15%, Sm TGR inh -17% and HCMV antiviral 10.
CCN1C(=O)[C@@H]2[C@@H](c3ccc(-c4ccc(OC)cc4)cc3)N3CCC[C@@]3(C(=O)OC)[C@@H]2C1=O was read as FMDV inh -16%, HCV inh inconclusive, Sm TGR inh -29%, HCMV antiviral -36, VACV Venus inh -12% and VACV mCherry inh -3%.
Cc1cc(OCC(=O)Nc2ccc(S(=O)(=O)N3CCN(C)CC3)cc2)ccc1Cl was read as FMDV inh -29%, HCV inh inconclusive, Sm TGR inh -9%, HCMV antiviral -13, VACV Venus inh -20% and VACV mCherry inh inactive.
CC(=O)c1[nH]c(C)c(C(=O)NCc2ccc(Cl)cc2)c1C was read as FMDV inh inconclusive, Sm TGR inh -6%, HCMV antiviral -94*, VACV Venus inh -29% and VACV mCherry inh -29%.
COc1cccc(CNC(=O)CCl)c1 was read as FMDV inh -6%, HCV inh 31%, Sm TGR inh inconclusive, HCMV antiviral -17, VACV Venus inh -13% and VACV mCherry inh -27%.
O=C(NN1C(=O)NC2(CCCCC2)C1=O)c1ccc(-c2ccc(Cl)cc2)o1 was read as FMDV inh inconclusive, HCV inh 11µM*, Sm TGR inh -12%, HCMV antiviral -10, VACV Venus inh inconclusive and VACV mCherry inh -22%.
For CCOC(=O)[C@H]1[C@H]2COc3ccccc3[C@@H]2N2C(=O)CN(Cc3ccc(C)cc3)C(=O)[C@@]12C the results were FMDV inh -4%, HCV inh 15%, HCMV antiviral -34, VACV Venus inh 7% and VACV mCherry inh inconclusive.
`CC1(C(=O)Nc2ccc3c(c2)OCO3)CCN1C(=O)Cc1ccc(-c2ccccc2)cc1` (stereo unspecified) gave FMDV inh 0%, HCMV antiviral -81*, VACV Venus inh -25% and VACV mCherry inh inconclusive.
For COC(=O)N1CCC2(CC1)CN(c1cccc(-c3ccccc3)c1)C2 the results were FMDV inh 6%.
CC(C)(C)OC(=O)C[C@H]1C/C=C\C[C@H](CC(=O)NCCO)C(=O)N[C@@H](Cc2ccccc2)COC1=O was read as FMDV inh -17%, HCV inh 2%, HCMV antiviral -14, VACV Venus inh -13% and VACV mCherry inh inactive.
Cc1ccc2[nH]c(=O)cc(C(=O)OC(C)C)c2c1 was read as FMDV inh -7%, HCV inh -22%, HCMV antiviral 2, VACV Venus inh -15% and VACV mCherry inh -9%.
`Cc1nc2c(-c3ccc(F)cc3)cnn2c(N)c1-c1ccccc1` gave FMDV inh 16µM*, HCV inh 14µM*, Sm TGR inh 0% and HCMV antiviral -72*.
`CCCN(CC(=O)Nc1ccccc1C)C(=O)C1CC(=O)N(c2ccccc2OCC)C1` (stereo unspecified) gave FMDV inh 1%, HCV inh 15%, HCMV antiviral -29, VACV Venus inh -6% and VACV mCherry inh -8%.
`Oc1ccc(C[C@H]2NCCc3cc(O)c(O)cc32)cc1O` gave FMDV inh 3%, HCV inh 22%, Sm TGR inh 18µM*, HCMV antiviral 11, VACV Venus inh -11% and VACV mCherry inh -12%.
`Cn1nc(-c2ccc(OCC(=O)Nc3cccnc3)cc2)c2ccccc2c1=O` gave FMDV inh 35µM*, HCV inh inconclusive, Sm TGR inh 0% and HCMV antiviral 98.
COc1ccccc1CNc1nc(=S)[nH]c2cc(OC)c(OC)cc12 was read as FMDV inh 57%, HCV inh -15%, Sm TGR inh -32% and HCMV antiviral -26.
Screening Cc1[nH]c2c(ccc3cccnc32)c1C returned FMDV inh 15%, HCV inh -31%, Sm TGR inh -17%, HCMV antiviral -10, VACV Venus inh -16% and VACV mCherry inh -11%.
Cn1nc([N+](=O)[O-])nc1Sc1ccc(Cl)cc1 was read as FMDV inh -26%, HCV inh 4%, Sm TGR inh inconclusive, HCMV antiviral -25, VACV Venus inh -17% and VACV mCherry inh -10%.
`NC(=O)/C=C\C(=O)Nc1cccc(C(F)(F)F)c1` gave HCV inh inconclusive, Sm TGR inh 3.5µM*, HCMV antiviral -39, VACV Venus inh -18% and VACV mCherry inh inconclusive.
CCOc1ccccc1NC(=O)Cn1c(=O)ccc2cc(S(=O)(=O)N3CCC(C)CC3)ccc21 was read as FMDV inh -13%, Sm TGR inh -6%, HCMV antiviral -1, VACV Venus inh -9% and VACV mCherry inh -11%.
O=C(NC(=S)Nc1ccc(N2CCOCC2)cc1)c1ccco1 was read as FMDV inh 27%, HCV inh 18%, Sm TGR inh 40µM*, HCMV antiviral 33, VACV Venus inh -5% and VACV mCherry inh inactive.
Screening O=C1NC(=O)N(c2ccccc2F)C(=O)/C1=C/c1ccc(Oc2ccc([N+](=O)[O-])cn2)cc1 returned FMDV inh -23%, HCV inh 7%, Sm TGR inh 20µM* and HCMV antiviral 68.
